Activity calls are given as the source filed them. Rule for the calls: active = hit-call score of the fitted dose curve at least 0.9, where 1 is the maximum; inactive = score below 0.9.
Tests used:
[1] = read-out: Urokinase-type plasminogen activator receptor (uPAR), PLAUR (gene 5329); experiment: BSK_4H_uPAR: BioMAP Diversity Plus: 4H Assay for Urokinase-type plasminogen activator receptor (uPAR) Biomarker Activity (AID 2283030); conditions: primary human endothelial cells (HUVEC); actives raise or lower the signal
Summary of the method: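 Endpoint derived via bidirectional curve fitting against DMSO baseline; readout was ELISA detection of uPAR on umbilical vein endothelial cells at 24 h post-treatment, with SRB-stained parallel cultures assessing cytotoxicity.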

[2] = read-out: Vascular endothelial growth factor receptor 2 (Homo sapiens) (UniProt P35968); experiment: BSK_4H_VEGFRII: BioMAP Diversity Plus: 4H Assay for Vascular endothelial growth factor receptor 2 (VEGFR2) Biomarker Activity (AID 2283031); conditions: primary human endothelial cells (HUVEC); actives raise or lower the signal;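 for AC50: cell-surface VEGFR2 protein level quantified by ELISA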
Summary of the method: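 In this multiplexed HUVEC system, biomarker ELISA was performed after 24 h chemical exposure. Parallel SRB staining (TCA fixation, 560 nm) tracked cytotoxicity; DMSO served as baseline.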

[3] = read-out: Human Leukocyte Antigen - DR isotype (HLADR), HLA-DRA (gene 3122); experiment: BSK_BE3C_HLADR: BioMAP Diversity Plus: BE3C Assay for Human Leukocyte Antigen - DR isotype (HLADR) Biomarker Activity (AID 2283032); conditions: primary human bronchial epithelial cells; actives raise or lower the signal
Summary of the method: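 BioMAP BE3C format: human bronchial epithelium, 24 h compound treatment, ELISA detection of HLA-DR, with bidirectional analysis relative to DMSO.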

[4] = read-out: Vascular cell adhesion molecule 1 (VCAM1), VCAM1 (gene 7412); experiment: BSK_4H_VCAM1: BioMAP Diversity Plus: 4H Assay for Vascular cell adhesion molecule 1 (VCAM1) Biomarker Activity (AID 2283033); conditions: primary human endothelial cells (HUVEC); actives raise or lower the signal
Summary of the method: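 In this human endothelial (HUVEC) system, biomarker ELISA was run 24 h after compound addition, and total protein in parallel wells was assessed by SRB at 560 nm; DMSO served as negative control.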

[5] = read-out: Interferon-gamma inducible Protein 10 (IP10), CXCL10 (gene 3627); experiment: BSK_BE3C_IP10: BioMAP Diversity Plus: BE3C Assay for Interferon-gamma inducible Protein 10 (IP10) Biomarker Activity (AID 2283034); conditions: primary human bronchial epithelial cells; actives raise or lower the signal
Summary of the method: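 BE3C cells (human bronchial epithelial, primary); 24 h exposure; ELISA for IP-10; DMSO-referenced bidirectional fit.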

[6] = read-out: Monokine induced gamma interferon (MIG), CXCL9 (gene 4283); experiment: BSK_BE3C_MIG: BioMAP Diversity Plus: BE3C Assay for Monokine induced gamma interferon (MIG) Biomarker Activity (AID 2283035); conditions: primary human bronchial epithelial cells; actives raise or lower the signal
Summary of the method: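 Dose cells (human primary bronchial epithelial), incubate 24 h, quantify MIG by ELISA, then fit concentration–response in both directions relative to DMSO control.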

[7] = read-out: Plasminogen activator inhibitor-1 (PAI1), SERPINE1 (gene 5054); experiment: BSK_BE3C_PAI1: BioMAP Diversity Plus: BE3C Assay for Plasminogen activator inhibitor-1 (PAI1) Biomarker Activity (AID 2283037); conditions: primary human bronchial epithelial cells; actives raise or lower the signal
Summary of the method: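 In this multiplexed primary-cell system, bronchial epithelial cells receive test chemical and are sampled at 24 h. PAI-1 is read by ELISA, with DMSO serving as negative control for bidirectional fitting.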

[8] = read-out: urokinase plasminogen activator (uPA), PLAU (gene 5328); experiment: BSK_BE3C_uPA: BioMAP Diversity Plus: BE3C Assay for urokinase plasminogen activator (uPA) Biomarker Activity (AID 2283038); conditions: primary human bronchial epithelial cells; actives raise or lower the signal;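 note: uPA protein level quantified by ELISA in cell cultures; uPA read one day after compound addition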
Summary of the method: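 Using confluent primary human lung bronchial epithelial cultures, we dosed chemicals, waited 24 h, then ran a uPA ELISA, fitting bidirectionally against DMSO.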

[9] = read-out: Urokinase-type plasminogen activator receptor (uPAR), PLAUR (gene 5329); experiment: BSK_BE3C_uPAR: BioMAP Diversity Plus: BE3C Assay for Urokinase-type plasminogen activator receptor (uPAR) Biomarker Activity (AID 2283039); conditions: primary human bronchial epithelial cells; actives raise or lower the signal
Summary of the method: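 Chemically treated human bronchial epithelial cells (lung primary) are assayed for uPAR by ELISA after 24 h, with data fitted in both directions using DMSO as negative control.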

[10] = read-out: Interleukin-6 (IL6), IL6 (gene 3569); experiment: BSK_CASM3C_IL6: BioMAP Diversity Plus: CASM3C Assay for Interleukin-6 (IL6) Biomarker Activity for (AID 2283040); conditions: primary human coronary artery smooth muscle cells; actives raise or lower the signal
[11] = read-out: Tissue plasminogen activator (tPA), PLAT (gene 5327); experiment: BSK_BE3C_tPA: BioMAP Diversity Plus: BE3C Assay for Tissue plasminogen activator (tPA) Biomarker Activity (AID 2283041); conditions: primary human bronchial epithelial cells; actives raise or lower the signal
Summary of the method: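 Using human lung primary bronchial epithelial cells, tPA was measured by ELISA 24 h after dosing; data fitted relative to DMSO.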

[12] = read-out: Interleukin-8 (IL8), CXCL8 (gene 3576); experiment: BSK_CASM3C_IL8: BioMAP Diversity Plus: CASM3C Assay for Interleukin-8 (IL8) Biomarker Activity (AID 2283042); conditions: primary human coronary artery smooth muscle cells; actives raise or lower the signal;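 note: IL-8 protein level quantified by ELISA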
[13] = read-out: Human Leukocyte Antigen - DR isotype (HLADR), HLA-DRA (gene 3122); experiment: BSK_CASM3C_HLADR: BioMAP Diversity Plus: CASM3C Assay for Human Leukocyte Antigen - DR isotype (HLADR) Biomarker Activity (AID 2283043); conditions: primary human coronary artery smooth muscle cells; actives raise or lower the signal;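 note: cell-surface HLA-DR protein level quantified by ELISA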
[14] = read-out: Monocyte Chemoattractant Protein-1 (MCP1), CCL2 (gene 6347); experiment: BSK_CASM3C_MCP1: BioMAP Diversity Plus: CASM3C Assay for Monocyte Chemoattractant Protein-1 (MCP1) Biomarker Activity (AID 2283046); conditions: primary human coronary artery smooth muscle cells; actives raise or lower the signal;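 note: MCP-1 level quantified by ELISA 24 h after dosing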
[15] = BSK_CASM3C_Proliferation: Cell Proliferation Assessment in the BioMAP Diversity Plus: CASM3C Assay (AID 2283047); conditions: primary human coronary artery smooth muscle cells;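 note: sulforhodamine B total protein stain as relative cell number at 560 nm; sub-confluent cells exposed 48 h before staining; fitted both ways against DMSO so gain or loss of cell number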
[16] = read-out: Thrombomodulin, THBD (gene 7056); experiment: BSK_CASM3C_Thrombomodulin: BioMAP Diversity Plus: CASM3C Assay for Thrombomodulin Biomarker Activity (AID 2283051); conditions: primary human coronary artery smooth muscle cells; actives raise or lower the signal;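 note: thrombomodulin protein level measured by ELISA 24 h after dosing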
[17] = read-out: Tissue Factor, F3 (gene 2152); experiment: BSK_CASM3C_TissueFactor: BioMAP Diversity Plus: CASM3C Assay for Tissue Factor Biomarker Activity (AID 2283052); conditions: primary human coronary artery smooth muscle cells; actives raise or lower the signal;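 note: cell surface tissue factor protein level read by ELISA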
[18] = read-out: Urokinase-type plasminogen activator receptor (uPAR), PLAUR (gene 5329); experiment: BSK_CASM3C_uPAR: BioMAP Diversity Plus: CASM3C Assay for Urokinase-type plasminogen activator receptor (uPAR) Biomarker Activity (AID 2283054); conditions: primary human coronary artery smooth muscle cells; actives raise or lower the signal;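 note: cell-surface uPAR protein level quantified by ELISA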
[19] = read-out: Epidermal growth factor receptor (EGFR), EGFR (gene 1956); experiment: BSK_hDFCGF_EGFR: BioMAP Diversity Plus: hDFCGF Assay for Epidermal growth factor receptor (EGFR) Biomarker Activity (AID 2283057); conditions: primary human foreskin fibroblasts; actives raise or lower the signal
Summary of the method: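 Cell-based multiplexed assay in primary human foreskin fibroblasts. EGFR is read by ELISA 24 h after treatment and compared with DMSO controls.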

[20] = read-out: Interleukin-8 (IL8), CXCL8 (gene 3576); experiment: BSK_hDFCGF_IL8: BioMAP Diversity Plus: hDFCGF Assay for Interleukin-8 (IL8) Biomarker Activity (AID 2283058); conditions: primary human foreskin fibroblasts; actives raise or lower the signal
Summary of the method: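 Fibroblast monolayers (human foreskin, hDFCGF) received test chemical for 24 h before ELISA detection of IL-8; either increases or decreases relative to DMSO count as activity.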

Measured: AC50

CCCCCCCCCC/C=C/C1CC(=O)OC1=O (stereo not given)
active: [3] 20 µM | [5] 18.4 µM | [7] 20 µM | [11] 14.5 µM
inactive: all other assays above

COC(=O)/C=C\C(=O)OC
active: [3] 10.7 µM | [4] 17.7 µM | [5] 20 µM | [13] 5.11 µM
inactive: all other assays above

CC[N+](CC)(CC(=O)Nc1c(C)cccc1C)Cc1ccccc1
inactive: all assays above

CC(C)CC(=O)CC(C)CC(C)C (stereo not given)
inactive: [8] | [12] | [16] | [19] | [20]
active: [1] 30.9 µM | [2] 32.6 µM | [3] 36 µM | [4] 39.2 µM | [5] 36.9 µM | [6] 34.6 µM | [7] 37.4 µM | [9] 34.9 µM | [10] 20 µM | [11] 29.4 µM | [13] 27.3 µM | [14] 34 µM | [15] 32 µM | [17] 31.7 µM | [18] 30.4 µM

Cc1cccnc1
inactive: all assays above

CCC(C)=NO
inactive: all assays above

CC[N+](CC)(CC(=O)Nc1c(C)cccc1C)Cc1ccccc1 (tested in a mixture with another compound)
inactive: all assays above

C1CN(CCOCCN2CCOCC2)CCO1
inactive: all assays above
